# From PubChem
# Shown are actives, neighbours in structure and some others; about 11% of the full set was active somewhere.
# HP1b binding inh = HTS for Inhibitors of HP1-beta Chromodomain Interactions with Methylated Histone Tails. Chromobox protein homolog 1 (Homo sapiens), P83916. AlphaScreen HP1-beta / biotin-H3K9me3 peptide binding. Potency, µM (titrated, usually from 114 µM), for inactives: at the top dose activity change, negative = inhibition, usual class: inhibitors. 0.56% of 390,000 active. AID 540317, 2011; note: nearly all actives have a fitted effect of over 70% in size
#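 Compound inhibition of the preformed complex between 50 nM HP1-beta and 50 nM biotinylated H3K9me3 peptide was read by AlphaScreen. Buffer was PBS pH 7.4 with 0.01% Tween-20. Incubations ran 30 min at room temperature, with 10 ug/mL donor/acceptor beads.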
# JMJD2A Tudor inh = qHTS Assay for Inhibitors of JMJD2A-Tudor Domain | Potency, µM (series often up to 114 µM), for inactives: top-dose activity change, negative = inhibition, actives largely listed as inhibitors | AlphaScreen JMJD2A-Tudor / H3K4me3 peptide binding | 4.4% of 390,000 active; note: % is set by controls: 0 for no effect and ±100 for the full control effect; nearly all actives have a fitted effect of over 50% in size
# G9a block = qHTS Assay for Inhibitors of Histone Lysine Methyltransferase G9a; Potency, µM (series often up to 102 µM), for the others: top-dose activity, negative = inhibition, usual class: inhibitors; 8.8% of 350,000 active; G9a H3K9 monomethylation, AlphaScreen, 2 h; note: % is set by controls: 0 for no effect and ±100 for the full control effect; nearly all actives have a fitted effect of over 75% in size
#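 Enzyme 20 nM + cpd, 15 min RT; add b-H3K9 pep 500 nM / SAM 20 uM; 2 h RT; anti-H3K9me1 Ab 0.5 ug/mL + SA donor / anti-rabbit acceptor beads 20 ug/mL each, 10 min; AlphaScreen read.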
# BAZ2B inh = qHTS Assay for Inhibitors of BAZ2B; AlphaScreen BAZ2B-H3K14Ac peptide displacement; Potency, µM (titrated, usually from 114 µM), for inactives: at the highest dose activity change, negative = inhibition, most hits filed as inhibitors; AID 504333, 2011; 4.4% of 360,000 active; Bromodomain adjacent to zinc finger domain protein 2B (Homo sapiens), Q9UIF8; note: % is set by controls: 0 for no effect and ±100 for the full control effect; nearly all actives have a fitted effect of over 60% in size
#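 BAZ2B 50 nM plus b-H3(5-23)K14Ac 50 nM, PBS pH 7.4/0.01% Tween-20, 30 min RT; compound added (max 110 uM), 30 min RT; streptavidin donor/Ni-chelate acceptor beads 10 ug/mL final, 20 min dark; AlphaScreen read.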
# L3MBTL1 inh = qHTS Assay for the Inhibitors of L3MBTL1. Potency, µM (titrated, usually from 57.1 µM), for inactives: top-dose activity, negative = inhibition, actives largely listed as inhibitors. 0.66% of 230,000 active. AlphaScreen L3MBTL1–H3K9me1 peptide binding. Lethal(3)malignant brain tumor-like protein 1 (Homo sapiens), Q9Y468. AID 485360, 2010; note: % is set by controls: 0 for no effect and ±100 for the full control effect; nearly all actives have a fitted effect of over 60% in size
# Target sequence (Q9Y468 whole entry, looked up): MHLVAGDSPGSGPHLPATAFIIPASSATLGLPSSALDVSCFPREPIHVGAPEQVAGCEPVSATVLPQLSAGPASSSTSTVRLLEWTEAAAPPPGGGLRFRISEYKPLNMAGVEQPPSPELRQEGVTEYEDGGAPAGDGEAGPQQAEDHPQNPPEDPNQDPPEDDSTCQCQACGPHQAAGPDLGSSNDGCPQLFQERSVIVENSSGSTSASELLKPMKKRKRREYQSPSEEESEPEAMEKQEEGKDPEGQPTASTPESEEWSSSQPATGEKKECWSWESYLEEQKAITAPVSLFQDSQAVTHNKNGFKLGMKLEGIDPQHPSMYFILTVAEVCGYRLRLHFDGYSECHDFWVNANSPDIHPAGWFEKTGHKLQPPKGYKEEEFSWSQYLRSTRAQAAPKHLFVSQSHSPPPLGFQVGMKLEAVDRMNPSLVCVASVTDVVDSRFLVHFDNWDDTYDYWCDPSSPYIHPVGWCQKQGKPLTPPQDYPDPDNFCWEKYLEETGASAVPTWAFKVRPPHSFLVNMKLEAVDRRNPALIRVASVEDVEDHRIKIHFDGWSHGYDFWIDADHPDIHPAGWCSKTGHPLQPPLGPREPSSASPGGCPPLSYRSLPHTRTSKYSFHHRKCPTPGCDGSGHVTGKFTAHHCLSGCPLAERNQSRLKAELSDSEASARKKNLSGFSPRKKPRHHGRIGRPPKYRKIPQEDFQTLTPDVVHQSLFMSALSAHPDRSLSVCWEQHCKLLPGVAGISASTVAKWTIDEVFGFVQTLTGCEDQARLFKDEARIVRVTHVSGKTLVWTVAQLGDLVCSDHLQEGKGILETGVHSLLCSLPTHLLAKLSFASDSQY
#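 L3MBTL1 (50 nM) pre-complexed 30 min with biotinylated H3(1-15)K9me1 peptide (75 nM), then compounds added for 30 min at room temperature; AlphaScreen streptavidin donor/nickel chelate acceptor beads (10 ug/mL final) read after 30 min dark incubation.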
# * marks the source's active call; other numbers are inactive results; ? = inconclusive; nt = not tested or not shown; [ ] = dose if it differs, or a comment. Calls come from the whole dose curve; as a rule, active = well fitted inhibition curve with a large enough effect; inconclusive = small, poorly fitted or top-dose-only effect; inactive = no such curve, though single readings can be large or run the other way. Potency is the fitted concentration of half-maximal effect.
SMILES,HP1b binding inh,JMJD2A Tudor inh,G9a block,BAZ2B inh,L3MBTL1 inh
COc1cccc(C2=NS(=O)(=O)N(C)C(C(=O)Nc3cccc(O)c3)=C2)c1,7%,-36%,14µM*,-37%,nt
CCN(CC)c1ccc(NC(=O)CNCc2ccccc2Cl)c(C)c1,25µM*,10µM*,35µM*,18µM*,nt
CC(=O)N1CN(CCCn2ccnc2)Cc2c1sc1c2CCCC1,40%,-20%[11.4 µM],-8%[2.33 µM],?,-6%
CC(O)CNC(=O)C(=O)Nc1c2c(nn1-c1ccc(Cl)cc1)CSC2 (stereo unspecified),-11%,-17%,?,0%,nt
O=C1NC(=S)S/C1=C/c1ccc(N2CCOCC2)o1,35µM*,40µM*,4.5µM*,20µM*,32µM*
O=C(O)c1ccc(N/N=C/c2ccc(OC(=O)c3ccccc3Cl)cc2)cc1,?,?,2%[59 µM],89µM*,-14%
O=C(CCCn1c(=O)c2ccccc2n(Cc2ccc(F)cc2Cl)c1=O)NCCc1ccc(Cl)cc1,47%,0%,-4%[59 µM],11%,nt
O=C(NNC(=S)NC(=O)c1ccccc1[N+](=O)[O-])c1ccccc1Cl,25%,3%,?,3%,12%
FC(F)Oc1ccc(NC(=S)Nn2cnnc2)cc1,-27%,?,6.3µM*,-9%,nt
COCCn1ccc2c(OCC(=O)Nc3cccc(NC(C)=O)c3)cccc2c1=O,6%,-11%,-17%,-30%,-10%
O=C(Cc1cccc2ccccc12)NC(=S)Nc1cccc(C(=O)O)c1,-16%,-23%,16µM*,?,8%
Cc1cc(C(=O)CSc2nnnn2C)c(C)n1Cc1ccco1,11%,?,?,71µM*,-23%
O=C1c2ccccc2C(=O)N1OS(=O)(=O)c1ccccc1,nt,nt,4µM*,-11%,3%
CN(C)c1ccc(/C=C/C(=O)c2ccccc2O)cc1,13µM*,10µM*,8.9µM*,nt,nt
Cc1ccnc2nc(C(=O)Nc3nnc(-c4ccc(Cl)cc4)o3)nn12,29%,18µM*,?,?,nt
COCC(C)n1c(C)cc(C(=O)CSc2nc(C)c(C)c(C)n2)c1C (stereo unspecified),12%,-34%,-33%[12.7 µM],?,nt
CCOC(=O)c1c(NC(=O)Cn2cnc([N+](=O)[O-])n2)sc(C)c1C,-9%,-1%,28µM*,-2%,nt
Cc1cc2c(s1)c1cnn(Cc3ccccc3F)c(=O)c1n2C(C)C,nt,14%,nt,nt,nt
Cc1ccc(C(=O)O)cc1N1C(=O)c2cccc3c([N+](=O)[O-])ccc(c23)C1=O,-16%,56µM*,25µM*,50µM*,22µM*
CN1CCN(CCNC(=O)c2cnn(-c3ccc(Cl)cc3)c2C2CCN(C(=O)OC(C)(C)C)CC2)CC1,38%,-2%,-4%[59 µM],6%[57.1 µM],nt
O=c1[nH]c2ccc(NS(=O)(=O)c3ccc(Cl)cc3)cc2[nH]1,35%,-8%,56µM*,-18%,-1%
O=S(=O)(c1ccc(Br)s1)N1CCN(c2ccccc2)CC1,36%,1%,-28%,4%,12%
COc1ccc(N2CCN(C(=O)CCc3c(C)nc4c(-c5ccccc5)c(C)nn4c3C)CC2)cc1,19%,-32%,?,?,nt
COc1ccc(NC(=S)N(C(C)C)C2CCN(C(C)C)CC2)cc1Cl,nt,nt,45µM*,-1%,nt
COc1ccccc1-c1nc(S(=O)(=O)c2ccccc2)c(N2CCOCC2)o1,36%,-12%,86%,3%,nt
SMILES,HP1b binding inh,JMJD2A Tudor inh,G9a block,BAZ2B inh,L3MBTL1 inh
COc1cccc(SCC(=O)N2CCN(c3ccccc3)CC2)c1,34%,-14%,12%,-30%,nt
Cc1ccc(S(=O)(=O)N2CCCCC2)cc1NC(=O)CSCC(=O)O,15%,2%,50µM*,-16%,8%
CCCOc1ccc(-c2nc(C#N)c(N3CCC(C(N)=O)CC3)o2)cc1,19%,-7%,nt,-1%,-4%
Cc1ccc(-c2c(C(=O)O)c(C(=O)O)c3n2CCC3)cc1,27%,?,?,-26%,9%
CCN(Cc1ccccc1)c1ccc(/C=N/NS(=O)(=O)c2ccc(C)c([N+](=O)[O-])c2)cc1,?,?,8.9µM*,?,-13%
CSc1nnc(Nc2ccccc2C)s1,29%,-11%,28µM*,1%,nt
CCOC(=O)CSc1nc2c(c(=O)[nH]c(=O)n2C)n1CCc1ccccc1,19%,-8%,-1%,3%,-1%
Cc1csc(SCC(=O)NC(=O)NC(C)(C)C)n1,35%,0%,-1%[59 µM],-13%,nt
CCCCCCCCSc1nnc2[nH]c(=O)cc(N)n12,-17%,11µM*,-9%,-19%,nt
CC1=NN(c2ccccc2)C(=O)/C1=C\c1ccc(Br)s1,?,10µM*,8.9µM*,11µM*,?
COc1cc(Cl)c(C)cc1NC(=O)C(OC(=O)CNC(=O)c1ccccc1)c1ccccc1 (stereo unspecified),nt,-22%,nt,nt,nt
O=c1c2ccccc2nc2ccc(NCc3ccco3)nn12,-10%,-33%,-12%[59 µM],?,-11%
COc1cc(OC)c(NC(c2nnc(-c3ccccc3)o2)c2ccc(F)cc2Cl)cc1Cl (stereo unspecified),-16%,?,11µM*,?,nt
Cc1cc(OCC(=O)Nc2ccc(S(=O)(=O)N3CCN(C)CC3)cc2)ccc1Cl,51%,-3%,?,4%,2%
COC(=O)Cn1c(-c2ccc(OC)cc2)c(-c2ccc(OC)cc2)nnc1=O,-2%,-17%,-14%[0.501 µM],56µM*,-1%[2.29 µM]
Oc1ccc(-c2nc(-c3ccc(O)c(O)c3)cs2)cc1,?,50µM*,8.9µM*,?,-28%
C#CCOCCOCCOCCNc1nc(N2CCN(C(=O)C([C@@H](C)CC)n3cc(C(N)CO)nn3)CC2)nc(N2CCN(C(=O)[C@H](CCC(=O)O)n3cc(C(N)[C@H](C)CC)nn3)CC2)n1 (stereo partly specified),nt,nt,?,35µM*,nt
CCOC(=O)N1CCC(NC(=O)c2cnn(-c3ccc(F)cc3)c2-n2cccc2)CC1,43%,9%,6%[59 µM],-5%,nt
Cc1cc(C(=O)COC(=O)c2ccc(Br)o2)c(C)n1Cc1ccco1,nt,nt,?,?,-23%
O=C(CC1CCCCC1)NCc1ccccn1,30%,-9%,-27%[12.7 µM],-5%,nt
COc1cccc(NC(=O)C2CCN(S(=O)(=O)c3c(C)noc3/C=C/c3cccs3)CC2)c1,19%,-22%,-26%[59 µM],nt,nt
CC(=O)c1c(C)[nH]c(C(=O)OCC(=O)Nc2cccc(S(=O)(=O)N3CCCC3)c2)c1C,7%,-22%,-1%,56µM*,1%
